Experiments:
Assay in all cases: DAPPL (digital affinity profiling via proximity ligation, sequencing); 10 mM Tris-HCl pH 7.5, 50 mM NaCl, 1 mM DTT, 4% glycerol, room temperature, 30 min; GST-TFs on glutathione beads, 16-mer random dsDNA library, 0.1% formaldehyde crosslink after washing; high values mean tight binding
Settings in all cases: protein: recombinant; tags: N-terminal GST; dsDNA, one strand shown
FLI1 = molecular target: T1, FLI1 (Homo sapiens, UniProt Q01543 1-452)
T1 sequence: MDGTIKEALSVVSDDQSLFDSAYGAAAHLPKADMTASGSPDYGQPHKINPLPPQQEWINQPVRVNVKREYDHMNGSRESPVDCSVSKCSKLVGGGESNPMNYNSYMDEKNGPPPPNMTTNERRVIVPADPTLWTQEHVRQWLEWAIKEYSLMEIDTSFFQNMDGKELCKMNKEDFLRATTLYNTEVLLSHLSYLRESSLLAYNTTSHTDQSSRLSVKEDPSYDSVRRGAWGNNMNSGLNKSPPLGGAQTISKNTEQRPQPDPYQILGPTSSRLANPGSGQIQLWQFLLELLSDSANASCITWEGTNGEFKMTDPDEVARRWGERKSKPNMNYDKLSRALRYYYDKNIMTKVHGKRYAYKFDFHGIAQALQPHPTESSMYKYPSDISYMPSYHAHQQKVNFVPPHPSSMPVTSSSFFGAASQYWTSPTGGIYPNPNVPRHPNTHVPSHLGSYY
Procedure, shortened: (§1)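 The binding signal reported is, for every hexamer, its read frequency for a factor over its read frequency for the tag-only sample. Reads came from pools of yeast-expressed, GST-fused human transcription factors on glutathione beads, barcoded with DNA and mixed with that sample, which were incubated with 200 nmole of a random double-stranded 16-mer DNA library in Tris/NaCl/DTT/glycerol buffer at room temperature for 30 min. After washing, the pools were crosslinked with 0.1% formaldehyde, proximity-ligated with BsaI/T4 ligase for 1 h at 37 °C, PCR-amplified and sequenced on an Illumina NextSeq500.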

ELK1 = molecular target: T2, ELK1 (Homo sapiens, UniProt P19419 1-428)
T2 sequence: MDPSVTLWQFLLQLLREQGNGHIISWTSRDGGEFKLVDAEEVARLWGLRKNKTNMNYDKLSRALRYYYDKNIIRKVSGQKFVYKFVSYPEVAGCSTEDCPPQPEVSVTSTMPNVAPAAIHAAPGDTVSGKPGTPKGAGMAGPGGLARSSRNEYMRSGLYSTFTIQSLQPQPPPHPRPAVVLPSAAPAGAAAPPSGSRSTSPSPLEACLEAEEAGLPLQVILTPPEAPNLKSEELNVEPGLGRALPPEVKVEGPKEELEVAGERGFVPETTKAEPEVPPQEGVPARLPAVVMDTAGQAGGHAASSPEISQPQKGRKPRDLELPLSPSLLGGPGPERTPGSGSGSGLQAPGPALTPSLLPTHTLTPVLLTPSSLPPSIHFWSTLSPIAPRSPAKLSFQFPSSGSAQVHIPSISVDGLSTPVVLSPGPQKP
Procedure, shortened: as §1

GABPA = molecular target: T3, GABPA (Homo sapiens, UniProt Q06546 1-454)
T3 sequence: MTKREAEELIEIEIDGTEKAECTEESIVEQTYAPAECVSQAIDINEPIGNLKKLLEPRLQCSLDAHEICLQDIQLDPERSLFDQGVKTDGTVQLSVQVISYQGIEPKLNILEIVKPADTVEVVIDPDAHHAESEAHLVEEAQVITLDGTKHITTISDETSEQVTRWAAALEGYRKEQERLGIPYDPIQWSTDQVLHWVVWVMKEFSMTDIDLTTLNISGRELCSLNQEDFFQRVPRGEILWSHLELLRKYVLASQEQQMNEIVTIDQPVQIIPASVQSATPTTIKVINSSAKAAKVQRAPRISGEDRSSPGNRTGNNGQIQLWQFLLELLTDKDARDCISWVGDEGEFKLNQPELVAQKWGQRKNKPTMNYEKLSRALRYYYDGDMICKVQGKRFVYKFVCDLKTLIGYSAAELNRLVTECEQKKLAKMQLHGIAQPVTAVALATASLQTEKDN
Procedure, shortened: as §1

ERG = molecular target: T4, ERG (Homo sapiens, UniProt P11308 1-479)
T4 sequence: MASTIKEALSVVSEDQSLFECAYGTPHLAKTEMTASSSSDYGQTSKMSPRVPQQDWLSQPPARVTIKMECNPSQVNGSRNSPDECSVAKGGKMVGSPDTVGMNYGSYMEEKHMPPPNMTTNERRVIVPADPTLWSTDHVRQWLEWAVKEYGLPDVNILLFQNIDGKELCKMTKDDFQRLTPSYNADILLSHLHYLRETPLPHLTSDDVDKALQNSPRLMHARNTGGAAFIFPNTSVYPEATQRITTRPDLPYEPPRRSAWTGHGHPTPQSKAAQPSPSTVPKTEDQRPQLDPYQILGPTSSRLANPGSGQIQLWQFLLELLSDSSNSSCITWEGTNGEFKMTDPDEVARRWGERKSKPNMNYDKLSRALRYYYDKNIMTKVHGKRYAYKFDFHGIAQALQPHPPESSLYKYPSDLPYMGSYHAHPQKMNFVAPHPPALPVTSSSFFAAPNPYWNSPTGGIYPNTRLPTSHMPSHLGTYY
Procedure, shortened: as §1

ELF1 = ELF1 (Homo sapiens, UniProt P32519 1-619)
Procedure, shortened: as §1

EHF = molecular target: T5, EHF (Homo sapiens, UniProt Q9NZC4 1-300)
T5 sequence: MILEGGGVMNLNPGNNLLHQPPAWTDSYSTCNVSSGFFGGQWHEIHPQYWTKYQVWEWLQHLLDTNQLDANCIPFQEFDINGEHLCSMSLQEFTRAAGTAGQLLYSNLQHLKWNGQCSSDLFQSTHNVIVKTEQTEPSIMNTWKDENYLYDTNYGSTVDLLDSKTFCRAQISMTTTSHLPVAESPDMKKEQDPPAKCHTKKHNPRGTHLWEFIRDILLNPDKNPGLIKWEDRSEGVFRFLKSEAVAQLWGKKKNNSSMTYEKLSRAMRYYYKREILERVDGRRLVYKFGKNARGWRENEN
Procedure, shortened: as §1

SPI1 = SPI1 (Homo sapiens, UniProt P17947 1-270)
Procedure, shortened: as §1

SPIB = SPIB (Homo sapiens, UniProt Q01892 1-262)
Procedure, shortened: as §1

ELK3 = molecular target: T6, ELK3 (Homo sapiens, UniProt P41970 1-407)
T6 sequence: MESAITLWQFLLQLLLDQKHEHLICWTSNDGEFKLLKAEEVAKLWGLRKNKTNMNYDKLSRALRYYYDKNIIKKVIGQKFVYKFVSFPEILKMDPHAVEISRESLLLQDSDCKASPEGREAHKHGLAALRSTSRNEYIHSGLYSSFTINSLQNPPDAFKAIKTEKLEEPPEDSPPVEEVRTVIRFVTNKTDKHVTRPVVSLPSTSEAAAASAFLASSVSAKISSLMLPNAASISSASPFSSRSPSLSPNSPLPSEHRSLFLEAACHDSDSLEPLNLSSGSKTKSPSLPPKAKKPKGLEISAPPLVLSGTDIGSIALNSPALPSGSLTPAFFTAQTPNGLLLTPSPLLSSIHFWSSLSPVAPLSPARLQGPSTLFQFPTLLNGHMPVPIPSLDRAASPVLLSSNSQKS
Procedure, shortened: as §1

Chain of ELF1 (P32519 whole entry): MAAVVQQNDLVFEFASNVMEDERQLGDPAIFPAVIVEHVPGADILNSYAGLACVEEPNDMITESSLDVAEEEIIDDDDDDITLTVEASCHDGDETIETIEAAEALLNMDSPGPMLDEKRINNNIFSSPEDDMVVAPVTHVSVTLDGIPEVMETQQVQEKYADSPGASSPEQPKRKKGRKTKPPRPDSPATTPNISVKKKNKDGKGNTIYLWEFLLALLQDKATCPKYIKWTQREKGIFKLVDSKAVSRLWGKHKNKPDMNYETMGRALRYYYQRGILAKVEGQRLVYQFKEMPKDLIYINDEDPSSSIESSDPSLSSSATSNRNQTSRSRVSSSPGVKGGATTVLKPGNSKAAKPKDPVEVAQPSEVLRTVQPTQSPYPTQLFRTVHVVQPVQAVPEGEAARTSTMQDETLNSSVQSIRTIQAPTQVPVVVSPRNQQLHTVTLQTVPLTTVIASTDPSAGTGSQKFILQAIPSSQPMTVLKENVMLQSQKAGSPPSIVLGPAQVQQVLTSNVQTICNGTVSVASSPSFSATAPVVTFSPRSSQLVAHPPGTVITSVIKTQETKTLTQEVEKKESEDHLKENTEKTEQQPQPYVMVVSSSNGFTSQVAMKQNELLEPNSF
Chain of SPIB (Q01892 whole entry): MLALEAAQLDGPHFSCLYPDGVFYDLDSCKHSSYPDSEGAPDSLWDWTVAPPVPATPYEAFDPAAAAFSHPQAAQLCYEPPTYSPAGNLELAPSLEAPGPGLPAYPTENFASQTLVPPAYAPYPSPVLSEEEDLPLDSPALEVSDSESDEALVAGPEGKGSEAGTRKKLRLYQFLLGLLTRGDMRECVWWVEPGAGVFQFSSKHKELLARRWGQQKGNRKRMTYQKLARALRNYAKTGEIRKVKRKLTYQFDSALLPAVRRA

| Sequence | binding signal (FLI1) | binding signal (ELK1) | binding signal (GABPA) | binding signal (ERG) | binding signal (ELF1) | binding signal (EHF) | binding signal (SPI1) | binding signal (SPIB) | binding signal (ELK3) |
| --- | --- | --- | --- | --- | --- | --- | --- | --- | --- |
| ATTAAA | 1.14 fold enrichment (6-mer frequency, TF over GST control) | 1.1 fold enrichment (6-mer frequency, TF over GST control) | 1.16 fold enrichment (6-mer frequency, TF over GST control) | 1.09 fold enrichment (6-mer frequency, TF over GST control) | 1.2 fold enrichment (6-mer frequency, TF over GST control) | 1.14 fold enrichment (6-mer frequency, TF over GST control) | 1.13 fold enrichment (6-mer frequency, TF over GST control) | 1.19 fold enrichment (6-mer frequency, TF over GST control) | 1.16 fold enrichment (6-mer frequency, TF over GST control) |
| TGAATT | 1.15 fold enrichment (6-mer frequency, TF over GST control) | 1.09 fold enrichment (6-mer frequency, TF over GST control) | 1.19 fold enrichment (6-mer frequency, TF over GST control) | 1.17 fold enrichment (6-mer frequency, TF over GST control) | 1.1 fold enrichment (6-mer frequency, TF over GST control) | 1.17 fold enrichment (6-mer frequency, TF over GST control) | 1.22 fold enrichment (6-mer frequency, TF over GST control) | 1.19 fold enrichment (6-mer frequency, TF over GST control) | 1.06 fold enrichment (6-mer frequency, TF over GST control) |
| CCCGCC | 1.46 fold enrichment (6-mer frequency, TF over GST control) | 1.75 fold enrichment (6-mer frequency, TF over GST control) | 1.57 fold enrichment (6-mer frequency, TF over GST control) | 1.5 fold enrichment (6-mer frequency, TF over GST control) | 1.58 fold enrichment (6-mer frequency, TF over GST control) | 1.53 fold enrichment (6-mer frequency, TF over GST control) | 1.44 fold enrichment (6-mer frequency, TF over GST control) | 1.31 fold enrichment (6-mer frequency, TF over GST control) | 1.63 fold enrichment (6-mer frequency, TF over GST control) |
| AATCAA | 1.1 fold enrichment (6-mer frequency, TF over GST control) | 1.18 fold enrichment (6-mer frequency, TF over GST control) | 1.15 fold enrichment (6-mer frequency, TF over GST control) | 1.21 fold enrichment (6-mer frequency, TF over GST control) | 1.17 fold enrichment (6-mer frequency, TF over GST control) | 1.12 fold enrichment (6-mer frequency, TF over GST control) | 1.15 fold enrichment (6-mer frequency, TF over GST control) | 1.14 fold enrichment (6-mer frequency, TF over GST control) | 1.14 fold enrichment (6-mer frequency, TF over GST control) |

Source: publication PMC7862700, “An all-to-all approach to the identification of sequence-specific readers for epigenetic DNA modifications on cytosine”
